Compound activity (PubChem BioAssay)
Shown are actives, neighbours in structure and some others; about 18% of the full set was active somewhere.
PLK1 PBD inh – blocks phosphopeptide binding to human PLK1 polo-box domain | 360,000 tested, 2.8% active | Plk1 PBD binding of FITC phosphopeptide, fluorescence polarization | AID 720504 | Potency, µM, for the others: max response, negative = inhibition, hits mostly inhibitors; also: series mostly up to about 57 µM; nearly all actives have a fitted effect of over 65% in size
Target sequence (P53350 whole entry, looked up, the tested form may be a part): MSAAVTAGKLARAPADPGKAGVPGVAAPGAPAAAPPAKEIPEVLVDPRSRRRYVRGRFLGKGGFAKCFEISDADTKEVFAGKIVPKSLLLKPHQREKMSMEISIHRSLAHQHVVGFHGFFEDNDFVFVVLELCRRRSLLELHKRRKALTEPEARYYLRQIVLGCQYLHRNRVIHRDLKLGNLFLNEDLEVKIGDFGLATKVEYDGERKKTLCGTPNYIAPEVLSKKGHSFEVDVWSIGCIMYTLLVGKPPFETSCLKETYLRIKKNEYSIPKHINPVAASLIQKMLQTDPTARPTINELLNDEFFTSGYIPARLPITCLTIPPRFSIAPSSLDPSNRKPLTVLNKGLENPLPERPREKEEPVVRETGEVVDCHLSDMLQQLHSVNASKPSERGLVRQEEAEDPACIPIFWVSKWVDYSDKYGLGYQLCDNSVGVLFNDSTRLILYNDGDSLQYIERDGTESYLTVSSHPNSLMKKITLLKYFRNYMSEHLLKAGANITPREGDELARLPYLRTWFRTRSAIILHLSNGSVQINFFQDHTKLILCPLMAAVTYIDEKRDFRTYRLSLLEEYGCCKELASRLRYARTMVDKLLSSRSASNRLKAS
TDP1 block – inhibitors of human tyrosyl-DNA phosphodiesterase TDP1. recombinant TDP1, AlphaScreen DNA substrate cleavage. Potency, µM (highest dose often 130 µM), inactives show at the top dose activity change, negative = inhibition, actives largely listed as inhibitors. 350,000 tested, 0.28% active. AID 485290; also: nearly all actives have a fitted effect of over 40% in size
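Here, a 5' biotin and 3' phosphotyrosine-FITC DNA oligonucleotide reports Tdp1 activity: intact substrate bridges AlphaScreen beads, while cleavage leaves a 3' phosphate and drops signal. All incubations at room temperature.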
VDR inh – vitamin D3 receptor (human) inhibition. P11473. Potency, µM, for inactives: max response, negative = inhibition, most hits filed as inhibitors. 400,000 tested, 0.93% active. VDR-SRC2-3 peptide fluorescence polarization, 2 h
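Inhibition of the VDR/SRC2-3 peptide interaction is quantified by fluorescence polarization. Compounds (23 nl, pintool) incubate with the reagents for 2 hours at ambient room temperature.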
KAT2A inh – blocks human GCN5L2 histone acetyltransferase; Q92830; GCN5L2 HAT assay, ThioGlo1 CoA-SH fluorescence; Potency, µM (top dose mostly 58.9 µM), inactives show at the highest dose activity change, negative = inhibition, usual class: inhibitors; 390,000 tested, 0.21% active; AID 504327
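Compounds, pin-transferred from DMSO stocks, meet 20nM GCN5L2 for 15 min before the reaction begins with H3(1-25) peptide (75uM) and acetyl-CoA (70uM). Thiol-reactive ThioGlo1 reports CoA release over 20 min at room temperature.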
TDP1 cell noCPT – qHTS for Inhibitors of human tyrosyl-DNA phosphodiesterase 1 (TDP1): qHTS in cells in absence of CPT. DT40 Tdp1-/- hTDP1 cells, no CPT, ATP luminescence, 48 h. Potency, µM (top dose mostly 46.2 µM), inactives show at the highest dose activity change, negative = growth inhibition, most hits filed as inhibitors. 420,000 tested, 15% active; also: nearly all actives have a fitted effect of over 55% in size
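DT40 Tdp1-/-;hTDP1 cells, no CPT (DMSO vehicle only), 400 cells/well; compounds pin-transferred; ≥48 hr, 37 °C; CellTiter-Glo 30 min RT dark, luminescence read.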
DT40 TDP1 CPT – growth inhibition of DT40 Tdp1-/-;hTDP1 cells with camptothecin (screen for TDP1 inhibitors) | Potency, µM (titrated, usually from 46.2 µM), for the others: at the highest dose activity change, negative = growth inhibition, hits mostly inhibitors | chicken DT40 Tdp1-/-;hTDP1 cells + 20 nM CPT, ATP luminescence, 48 h | AID 686979 | 420,000 tested, 12% active; also: nearly all actives have a fitted effect of over 55% in size
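Cell growth measured by CellTiter-Glo luminescence after a minimum 48 h, 37 C compound exposure with 20 nM CPT in Tdp1-knockout DT40 cells stably expressing hTDP1, seeded 400/well; qHTS titration format.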
* marks the source's active call; other numbers are inactive results; ? = inconclusive; nt = not tested or not shown; ! = not active in a repeat; [ ] = dose if it differs, or a comment. Calls follow the shape of the dose curve; as a rule, active = well fitted curve in the direction sought with a large enough effect; inconclusive = small, poorly fitted or top-dose-only effect, or another doubt; inactive = no such curve, though single readings can be large; an effect the other way counts as inactive or inconclusive. % is scaled to controls: 0 for no effect and ±100 for the full control effect; potency is read from the fitted curve at half-maximal effect.

SMILES	PLK1 PBD inh	TDP1 block	VDR inh	KAT2A inh	TDP1 cell noCPT	DT40 TDP1 CPT
CCC(=O)N1CCc2cc(S(=O)(=O)NC(CC(C)C)C(=O)Nc3cccc(C)c3C)ccc21 (stereo not given)	nt	2%	-18%	-6%	-20%	-20%
Cc1ccc(S(=O)(=O)N2CCN(c3nc(-c4ncccn4)nc4ccccc34)CC2)cc1	nt	2%	-4%	nt	11µM*	?
O=C(Nc1c(C(=O)c2ccccc2)oc2ccccc12)c1cc(-c2ccccc2O)n[nH]1	-10%	1%	1%	-5%	18µM*	21µM*
Nc1nc(N)c(S(=O)(=O)c2ccccc2)c(Nc2ccc(Br)cc2)n1	nt	7%	1%	-22%	nt	nt
CC1CCCN(C(=O)c2ccncc2)C1 (stereo not given)	0%	-2%	3%	-5%	13%	2%
CN(Cc1cnn(Cc2ccccc2)c1)C(=O)CN=C1NS(=O)(=O)c2ccccc21	-13%	1%	-18%	-2%	-14%	-9%
O=C(Nc1ccc(N2CCN(CCOc3ccc(Cl)cc3)CC2)c(C(=O)O)c1)c1ccc(F)cc1	nt	-8%	11%	-4%	-5%	-24%
OCC1(Cc2cccc(C(F)(F)F)c2)CCN(Cc2cc3ccccc3o2)CC1	2%	0%	0%	-2%	16µM*	?
O=C(NCCCN1CCOCC1)c1ccc(Sc2ccc(Br)cc2)c([N+](=O)[O-])c1	3%	3%	9%	-8%	10µM*	6.5µM*
CCN(CC)S(=O)(=O)c1ccc(Cl)c(NC(=O)COc2ccccc2[N+](=O)[O-])c1	3%	-3%	13%	1%	23µM*	?
O=C(COc1coc(CN2CCCc3ccccc32)cc1=O)Nc1ccccc1	-1%	-16%	-7%	-6%	5.8µM*	?
COc1cccc(NC(=O)CSc2nc3c(oc4ccccc43)c(=O)n2Cc2ccco2)c1	nt	8%	-11%	0%	9.2µM*	9.2µM*
CCCC(=O)N1CCC1(C)C(=O)NS(=O)(=O)c1cccc(Cl)c1 (stereo not given)	1%	nt	nt	nt	2%	-28%
NC(=O)CSc1ccc2nnc(-c3ccncc3)n2n1	nt	3%	-20%	nt	-17%	10%
O=C(NCc1nnc2c(C(F)(F)F)cc(Cl)cn12)C1CCCC1	-27%	-7%	7%	-7%	21%	?
COc1ccccc1NC(=O)Nc1nc(C(N)CC(C)C)cs1 (stereo not given)	-4%	nt	nt	nt	0.26µM*	2.6µM*
O=C(NCCCCN1CCN(c2cccc(Cl)c2Cl)CC1)c1ccc2c(c1)Cc1ccccc1-2	nt	4%	6%	0%	nt	nt
CCCCCCCCCCCCCCCC(=O)OC[C@@H](O)[C@H]1OC[C@H](O)[C@H]1O	nt	nt	nt	nt	-14%	4%
CCc1nc2c(OCc3ccc(C(F)(F)F)cc3)cccn2c1N(C)C(=O)c1ccncc1	1%	nt	nt	nt	16µM*	16µM*
CCOc1cc(CNC2CCCC2)cc(Cl)c1OCc1ccccc1	-3%	-2%	11%	0%	?	?
COc1ccc(-n2nnnc2C2CCN(S(=O)(=O)c3cc(Cl)ccc3OC)CC2)cc1	nt	-7%	19%	-8%	18µM*	13µM*
COC1=C(Br)C(=O)c2nc(C)ccc2C1=O	?	nt	nt	nt	0.58µM*	0.65µM*
COc1cccc(CNC(=O)c2ccc3c(c2)N(Cc2ccc(F)cc2Cl)C(=O)c2ccccc2S3)c1	nt	5%	-16%	-1%	?	?
CCCOc1ccc(C(F)(F)F)cc1NS(=O)(=O)c1ccc(Cl)nc1	4%	-3%	0%	-7%	?	15µM*
Cc1ccc(NC(=O)COc2coc(CN3c4ccccc4CC3C)cc2=O)c(C)c1 (stereo not given)	-1%	1%	-6%	-5%	13µM*	?
SMILES	PLK1 PBD inh	TDP1 block	VDR inh	KAT2A inh	TDP1 cell noCPT	DT40 TDP1 CPT
Cc1cccc(NC(=O)COC(=O)c2ccc(S(=O)(=O)N3CCCCCC3)cc2)c1	-11%	-1%	3%	3%	-10%	-7%
N#C/C(=C\c1c(N2CCN(c3ccccc3)CC2)nc2ccccn2c1=O)C(N)=O	-15%	nt	-1%	-12%	-19%	-16%
Cc1cc(F)ccc1-c1cc(C(=O)NCC2CCCCC2)[nH]n1	-3%	nt	nt	nt	?	21µM*
C=C1C=C(C(F)F)n2ncc(C(=O)N3CCN(c4ccccn4)CC3)c2N1	nt	nt	nt	nt	-16%	-2%
COc1cc(C(=O)COC(=O)C2CCN(c3ccc(C(F)(F)F)cn3)CC2)ccc1OC(F)F	-4%	-9%[0.505 µM]	-10%	-8%	-27%	-27%
CSc1nc(NCCOC(C)=O)c(C#N)c(-c2ccc(C(C)(C)C)cc2)n1	nt	-5%	5%	-21%	16µM*	?
O=C(C[n+]1cccc2cc(Cl)ccc21)c1ccc(I)cc1	nt	nt	nt	nt	11µM*	11µM*
CN(C)S(=O)(=O)c1cccc(NC(=O)CN2C(=O)C3C4C=CC(C4)C3C2=O)c1 (stereo not given)	-5%	1%	2%	2%	-2%	-2%
CC(C)CCN1CCN(CC(c2ccccc2)c2ccccc2)CC1CCO (stereo not given)	-6%	3%	-3%	-2%	21µM*	23µM*
CN(C)S(=O)(=O)c1ccc(C(=O)N2CCN(S(=O)(=O)c3cccs3)CC2)cc1	-8%	-1%	12%	2%	-24%	-3%
Cc1cc2ccccc2c[n+]1CC(=O)c1ccc(F)cc1	nt	nt	nt	nt	13µM*	?
C[C@@H]1CN([C@@H](C)CO)C(=O)CCCn2nncc2CO[C@H]1CN(C)S(=O)(=O)c1ccc(-n2cccn2)cc1	-1%	nt	nt	nt	-8%	1%
CCOC(=O)CCN1C(=O)[C@H]2[C@H]3[C@H](O)[C@H](O)C/C(=N/NC(=O)OCC)[C@H]3CC[C@@H]2C1=O	nt	5%[21 µM]	nt	nt	nt	nt
Cc1cc(C(=O)N[C@H](c2ccccc2)[C@@]2(C)C[C@@H]2[C@@H](C)C(=O)Nc2ccc3ccccc3c2)no1	1%	4%	-11%	-7%	26µM*	?
Cc1c2cnn(CC(=O)Nc3c(F)c(F)cc(F)c3F)c(=O)c2c(C)n1Cc1ccc(F)cc1	nt	-9%	nt	-20%	nt	nt
O=[N+]([O-])c1ccc(S(=O)(=O)NCC(c2cccnc2)N2CCc3ccccc3C2)cc1 (stereo not given)	-6%	0%	-23%	3%	21µM*	?
O=C(O)C(Cc1cn[nH]n1)=NO	0%	nt	-9%	20%	-14%	1%
